Screening results (PubChem BioAssay)
RORgamma inh – blocks mouse ROR gamma transcriptional activity; P51450; Drosophila S2 Gal4-RORgamma UAS-luciferase reporter, 20 h; Potency, µM (series often up to 53.6 µM), hits mostly inhibitors; 310,000 compounds, 5.4% hits; AID 2551; also: nearly all actives have a fitted effect of over 60% in size
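Drosophila S2 cells stably expressing Gal4-DBD/mouse RORγ fusion under metallothionein promoter plus UAS-luciferase; compound 1 h, then 700 uM CuSO4 induction for 20 h at ambient temperature; inhibition read as reduced luminescence.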
a7 integrin act – activates integrin-mediated alleviation for muscular dystrophy. AID 624291. Potency, µM (doses to about 38.3 µM), actives largely listed as activators. 350,000 compounds, 0.064% hits. alpha7betagal myoblasts, beta-gal FDG fluorescence, 48 h; also: nearly all actives have a fitted effect of over 60% in size
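alpha7betagal+/- myoblasts (passage 13, 250/well) treated 48 h at 37C with compounds at 1:260 dilution of DMSO stock. Lysed, then beta-galactosidase activity read as FDG fluorescence (ex 480/em 540) after 30 min, with pre-read for autofluorescence.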
ERG-DNA inh – inhibitors of human ERG Ets domain-DNA interaction | fluorescence polarization, His-ERG Ets domain / labelled DNA | Potency, µM (doses to about 76.9 µM), most hits filed as inhibitors | P11308 | 370,000 compounds, 0.028% hits; active = well fitted inhibition curve with a large enough effect in the polarisation, with a control signal flat; inconclusive = small, poorly fitted or top-dose-only effect, or effect the other way, or a change in a side signal; inactive = no such curve, though single readings can be large or run the other way; the % refers to the polarisation;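 also: polarization taken with two DNA probes labelled with fluorescein and Texas red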
Target sequence (P11308 whole entry, looked up, the tested form may be a part): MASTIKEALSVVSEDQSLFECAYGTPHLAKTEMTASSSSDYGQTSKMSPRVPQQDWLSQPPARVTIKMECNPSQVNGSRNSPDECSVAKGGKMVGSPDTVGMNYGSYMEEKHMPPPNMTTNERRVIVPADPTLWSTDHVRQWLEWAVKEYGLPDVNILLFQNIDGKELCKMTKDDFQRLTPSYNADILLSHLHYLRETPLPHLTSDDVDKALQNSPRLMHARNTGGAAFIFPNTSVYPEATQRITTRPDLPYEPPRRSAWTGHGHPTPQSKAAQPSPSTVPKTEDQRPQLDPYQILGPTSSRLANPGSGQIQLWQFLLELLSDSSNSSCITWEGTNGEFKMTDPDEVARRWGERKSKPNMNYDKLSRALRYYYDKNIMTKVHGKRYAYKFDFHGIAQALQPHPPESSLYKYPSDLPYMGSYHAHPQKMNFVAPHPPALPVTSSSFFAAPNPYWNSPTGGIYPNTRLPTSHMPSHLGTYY
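His-tagged ERG Ets domain (1 uM in the protein solution; 300mM KCl, 50mM Tris-HCl, 1mM EDTA, 1mM DTT, pH 7.5) received compound, then a probe mix of 5 nM fluorescein-DNA and 100nM Texas-615-DNA. Fluorescence polarization was read for both dyes.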
Gal4-VP16 FLuc – inhibits Gal4-VP16 luciferase reporter, ROR gamma counter-screen. 310,000 compounds, 3.5% hits. Potency, µM (doses to about 53.6 µM), most hits filed as inhibitors. Drosophila S2 Gal4-VP16 UAS-luciferase, luminescence, 20 h;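 also: Gal4-VP16 expression switched on by copper sulfate through the metallothionein promoter; nearly all actives have a fitted effect of over 50% in size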
Giardia killer – Giardia lamblia killing. Giardia lamblia trophozoite viability. activity change, % at 7.66 µM, hits read low. 340,000 compounds, 0.15% hits. AID 540267; in the data active = activity change below about -80%; inconclusive = between about -30% and that limit;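 also: parasites exposed to compound for two days anaerobically before the ATP read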
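Killing of trophozoites was scored by loss of ATP luminescence after a 48 hrs anaerobic exposure to compounds at 37 deg C, using 100 cells per well.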
Each line names hits and unclear results; the compound was inactive in the other large screens. The full list was thinned out, with hits kept by preference. Unless noted, calls follow the shape of the dose curve; as a rule, active = well fitted curve in the direction sought with a large enough effect; inconclusive = small, poorly fitted or top-dose-only effect, or another doubt; inactive = no such curve, though single readings can be large; an effect the other way counts as inactive or inconclusive.

O=C(NCCc1ccc(Cl)cc1)c1ccc(CS(=O)Cc2cccc(Cl)c2)o1 (centres undefined)	none (no result: RORgamma inh, a7 integrin act, Gal4-VP16 FLuc, Giardia killer)
NC(=O)C1(N2CCCCC2)CCN(C(=S)Nc2ccc(S(N)(=O)=O)cc2)CC1	none
CC1CCCC(C)N1/N=C/c1ccccc1Br (centres undefined)	none
c1ccc(-n2nnnc2Oc2cccc3cccnc23)cc1	RORgamma inh 7.1µM, Gal4-VP16 FLuc 4.5µM (no result: ERG-DNA inh)
CCc1nnc(NC(=O)c2ccc(S(=O)(=O)N3CCCC(C)C3)cc2)o1 (centres undefined)	RORgamma inh 0.22µM, Gal4-VP16 FLuc 0.63µM
COc1ccc(-c2cc(-c3c(O)c(OC)c4occc4c3OC)[nH]n2)cc1OC	RORgamma inh 7.9µM, Gal4-VP16 FLuc 8.9µM (no result: ERG-DNA inh)
COc1ccccc1-c1nc2cc(Cl)ccc2c(=O)n1O	RORgamma inh inconclusive, Gal4-VP16 FLuc 2.5µM
Cc1ccc(N(NC(=O)C(O)(c2ccccc2)c2ccccc2)C(=O)CCl)cc1	RORgamma inh 6.31µM, Gal4-VP16 FLuc 7.94µM
COCC(C)NC(=O)NC1(C(F)(F)F)Oc2ccc(Cl)cc2O1 (centres undefined)	RORgamma inh 10µM, Gal4-VP16 FLuc 11.2µM
COc1ccc(S(=O)(=O)c2cc(NS(=O)(=O)c3ccc(Cl)cc3)c(C)c(C)c2O)cc1	none (no result: RORgamma inh, a7 integrin act, Gal4-VP16 FLuc, Giardia killer)
CCOC(=O)CCN1C(=O)[C@H]2[C@H]3[C@H](O)[C@H](O)C/C(=N/OC/C=C(\C)CCC=C(C)C)[C@@H]3CC[C@@H]2C1=O	none (no result: a7 integrin act, ERG-DNA inh, Giardia killer)
C/C(=N\NC(=O)c1cc(C)nc2ccccc12)c1cccs1	none
CCN(CC)C(=O)c1[nH]cnc1C(=O)N[C@@H](Cc1ccccc1)C(=O)OCc1ccccc1	RORgamma inh 14µM, Gal4-VP16 FLuc inconclusive
COC(=O)c1cn[nH]c1NC(=S)Nc1ccc(C)cc1Cl	RORgamma inh 2.8µM, Gal4-VP16 FLuc 3.5µM
COc1ccc(CNCC(O)COc2cccc3c2OC(C)(C)C3)cc1 (centres undefined)	Gal4-VP16 FLuc 10µM
O[C@@H]1[C@@H]2c3cc4c(cc3CN3CCC(=C[C@@H]1O)[C@H]23)OCO4	RORgamma inh inconclusive, Gal4-VP16 FLuc 2.51µM (no result: a7 integrin act, ERG-DNA inh, Giardia killer)
COc1cc(C(=O)NC(C)CCc2ccccc2)cc(OC)c1OC (centres undefined)	none
COC(=O)Cc1ccc(NC(=S)N2CCCC(C)C2)cc1 (centres undefined)	RORgamma inh 12.6µM, Gal4-VP16 FLuc 11.2µM
CC(C)Cc1cc(C(C)(C)C)ccc1OC(=S)N(C)C	RORgamma inh 12.6µM
O=c1ccc2cc(S(=O)(=O)NCc3ccc(Cl)cc3)ccc2[nH]1	none (no result: RORgamma inh, a7 integrin act, Gal4-VP16 FLuc, Giardia killer)
COCCNc1nnc(SCC(=O)NNC(=O)c2ccccc2)s1	none
COC(=O)/C=C1/S/C(=N/NC(=O)c2ccccc2)NC1=O	RORgamma inh 2.8µM
CC(=O)c1ccc(OCC(=O)N2CCCC2c2ccc3c(c2)OCCCO3)cc1 (centres undefined)	none (no result: RORgamma inh, Gal4-VP16 FLuc)
CCC/C=C(\CCC)C(NC(=O)c1ccccc1)c1ccc(C(=O)OC)cc1 (centres undefined)	none (no result: a7 integrin act, ERG-DNA inh, Giardia killer)
O=C1C2C3C=CC(C3=C3CCCCC3)C2C(=O)N1c1ccccc1 (centres undefined)	RORgamma inh 13µM
COc1ccc2[nH]c(C)c(CCN(Cc3cccs3)C(=S)Nc3ccccc3)c2c1	RORgamma inh 1.8µM
COc1ccc(CNc2ncnc3c2[nH]c2ccccc23)cc1	RORgamma inh inconclusive, Gal4-VP16 FLuc 6.31µM
Cc1ccc(Nc2nnc(SCC(=O)Nc3ncc(S(=O)(=O)c4ccc([N+](=O)[O-])cc4)s3)s2)cc1	none
COc1ccc(NC(=O)[C@@H](NC(N)=O)C(C)C)cc1Cl	none
CN(Cc1ccccc1)C(=S)NC(=O)c1cccs1	RORgamma inh 0.316µM, Gal4-VP16 FLuc 0.251µM
O=C(Oc1cccc(Nc2ncnc3ccccc23)c1)c1ccccc1Cl	RORgamma inh inconclusive, Gal4-VP16 FLuc inconclusive
O=c1[nH]c(N/N=C/c2cc3c(cc2[N+](=O)[O-])OCO3)nc2ccccc12	a7 integrin act inconclusive, Giardia killer inconclusive
CN=C1S/C(=C\c2cc(C)n(-c3ccccc3F)c2C)C(=O)N1C	RORgamma inh inconclusive, Gal4-VP16 FLuc 18µM
CC(C)Nc1ccc(-c2nc(-c3ccncc3)no2)cc1[N+](=O)[O-]	none (no result: RORgamma inh, a7 integrin act, Gal4-VP16 FLuc, Giardia killer)
O=C(Nc1ccc(F)cc1)C1CCN(C(=O)c2ccc(F)cc2)CC1	none (no result: RORgamma inh, Gal4-VP16 FLuc)
C=CCn1c(-c2cnn(-c3ccccc3)c2N)n[nH]c1=S	RORgamma inh inconclusive
Cc1ccccc1C(=O)N/N=C/c1ccncc1	none
CO[C@H]1COC(=O)C/C=C\[C@H](C)COC(=O)[C@@H](C)NC(=O)C/C=C\[C@@H]1C	none (no result: a7 integrin act, ERG-DNA inh, Giardia killer)
CC1C(=O)C(=O)C=CN1C (centres undefined)	none (no result: a7 integrin act, ERG-DNA inh, Giardia killer)
CCOc1ccc(/C=C2\NC(=S)NC2=O)cc1	RORgamma inh inconclusive, Gal4-VP16 FLuc inconclusive, Giardia killer inconclusive
O=[N+]([O-])c1cc(C=Nc2ccc3ccccc3c2)ccc1Br	RORgamma inh 20µM, Gal4-VP16 FLuc inconclusive
COc1ccc(/C=C/C(=O)Nc2cccc(F)c2)cc1	none (no result: RORgamma inh, a7 integrin act, Gal4-VP16 FLuc, Giardia killer)
COc1ccc(OC)c(-n2c(-c3cc(-c4ccccc4)n[nH]3)n[nH]c2=S)c1	RORgamma inh 7.9µM, Gal4-VP16 FLuc inconclusive
COc1ccc(-n2c(-c3ccc(Cl)cc3)c[nH]c2=S)cc1	RORgamma inh 0.45µM, Gal4-VP16 FLuc 2.8µM
COC(=O)[C@@H]1C[C@@]2(O)[C@@H](O)[C@@H](O)[C@@H](O)C[C@H]2N1Cc1ccc(N2CCOCC2)cc1	none (no result: a7 integrin act, ERG-DNA inh, Giardia killer)
Cc1c(CCC(=O)N2CCC(C(=O)O)CC2)c(=O)oc2cc3oc4c(c3cc12)CCCC4	RORgamma inh inconclusive, Gal4-VP16 FLuc inconclusive
CCCC1OC2CC3C4CCC5=CC(=O)C=CC5(C)C4C(O)CC3(C)C2(C(=O)O)O1 (centres undefined)	RORgamma inh 14.1µM
CCOC(=O)N1CCC(N(CCN(C)C)C(=S)Nc2cc(Cl)cc(Cl)c2)CC1	RORgamma inh 10µM, Gal4-VP16 FLuc inconclusive
CCc1cccc(C)c1NC(=S)NCCc1c(C)[nH]c2ccc(C)cc12	RORgamma inh 2.2µM, Gal4-VP16 FLuc 5.6µM
COCCNC(=O)/C(C#N)=C/C=C/c1ccccc1[N+](=O)[O-]	RORgamma inh 12.6µM
COc1ccc(-c2n[nH]c(=S)n2Cc2ccccc2)cc1	RORgamma inh 7.94µM, Gal4-VP16 FLuc 7.08µM
Cc1cc(C)n(S(=O)(=O)/C=C/c2ccccc2)n1	RORgamma inh 16µM
CCN1C(=O)C(CC(=O)Nc2ccc(Br)cc2)N(CCCc2ccccc2)C1=S (centres undefined)	RORgamma inh inconclusive, Gal4-VP16 FLuc inconclusive
O=C(CCCn1c(=S)[nH]c2cc3c(cc2c1=O)OCO3)N1CCc2ccccc2C1	RORgamma inh 13µM, Gal4-VP16 FLuc inconclusive
CCC(=O)NC(c1cccs1)c1cc(Cl)c2ccccc2c1O (centres undefined)	none (no result: RORgamma inh, a7 integrin act, ERG-DNA inh, Gal4-VP16 FLuc)
N#Cc1cc(Oc2cccc3cccnc23)c(-n2nnc3ccccc32)cc1C#N	RORgamma inh inconclusive, Gal4-VP16 FLuc 6.3µM
O=C(C[n+]1cc(-c2ccc(Cl)cc2)n2c1CCCCC2)c1ccccc1	none
O=C(NC(=S)NCc1ccc(-c2nc3ccccc3s2)cc1)c1ccco1	RORgamma inh 7.1µM, Gal4-VP16 FLuc 5.6µM
